Results on 20 molecules are retold here after PMC9911399, “Two distinct binding modes provide the RNA-binding protein RbFox with extraordinary sequence specificity”.

T1: RBFOX1 RRM (Homo sapiens, UniProt Q9NWB1 109-208)
T1 sequence: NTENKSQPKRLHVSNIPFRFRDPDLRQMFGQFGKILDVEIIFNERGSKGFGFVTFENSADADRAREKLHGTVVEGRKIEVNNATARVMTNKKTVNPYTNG

B1: AUUGUUU (DNA:RNA)
RNA: GGGAGACCGGAAUUCAGAUUGUCCAUUGUUUUUAAAUCCCGUCGUAGCCACCA
DNA 1: CAATCTGAATTCCGGTCTCCC
DNA 2: TGGTGGCTACGACGGGATT
B2: GUUCAGC (DNA:RNA)
RNA: B1 RNA with A25G, G28C, U29A, U30G, U31C
DNA 1: CAATCTGAATTCCGGTCTCCC
DNA 2: TGGTGGCTACGACGGGATT
B3: AAUAUGG (DNA:RNA)
RNA: B1 RNA with U26A, G28A, U30G, U31G
DNA 1: CAATCTGAATTCCGGTCTCCC
DNA 2: TGGTGGCTACGACGGGATT
B4: CGCGAUU (DNA:RNA)
RNA: B1 RNA with A25C, U26G, U27C, U29A
DNA 1: CAATCTGAATTCCGGTCTCCC
DNA 2: TGGTGGCTACGACGGGATT
B5: UAUGUGA (DNA:RNA)
RNA: B1 RNA with A25U, U26A, U30G, U31A
DNA 1: CAATCTGAATTCCGGTCTCCC
DNA 2: TGGTGGCTACGACGGGATT
B6: GUAUUGA (DNA:RNA)
RNA: B1 RNA with A25G, U27A, G28U, U30G, U31A
DNA 1: CAATCTGAATTCCGGTCTCCC
DNA 2: TGGTGGCTACGACGGGATT
B7: ACGGAUU (DNA:RNA)
RNA: B1 RNA with U26C, U27G, U29A
DNA 1: CAATCTGAATTCCGGTCTCCC
DNA 2: TGGTGGCTACGACGGGATT
B8: GGGGAAU (DNA:RNA)
RNA: B1 RNA with A25G, U26G, U27G, U29A, U30A
DNA 1: CAATCTGAATTCCGGTCTCCC
DNA 2: TGGTGGCTACGACGGGATT
B9: CGGGAUU (DNA:RNA)
RNA: B1 RNA with A25C, U26G, U27G, U29A
DNA 1: CAATCTGAATTCCGGTCTCCC
DNA 2: TGGTGGCTACGACGGGATT
B10: GUUAAAU (DNA:RNA)
RNA: B1 RNA with A25G, G28A, U29A, U30A
DNA 1: CAATCTGAATTCCGGTCTCCC
DNA 2: TGGTGGCTACGACGGGATT
B11: GGGAAAU (DNA:RNA)
RNA: B1 RNA with A25G, U26G, U27G, G28A, U29A, U30A
DNA 1: CAATCTGAATTCCGGTCTCCC
DNA 2: TGGTGGCTACGACGGGATT
B12: GGAUUUU (DNA:RNA)
RNA: B1 RNA with A25G, U26G, U27A, G28U
DNA 1: CAATCTGAATTCCGGTCTCCC
DNA 2: TGGTGGCTACGACGGGATT
B13: GGGGCGU (DNA:RNA)
RNA: B1 RNA with A25G, U26G, U27G, U29C, U30G
DNA 1: CAATCTGAATTCCGGTCTCCC
DNA 2: TGGTGGCTACGACGGGATT
B14: GGGAUUU (DNA:RNA)
RNA: B1 RNA with A25G, U26G, U27G, G28A
DNA 1: CAATCTGAATTCCGGTCTCCC
DNA 2: TGGTGGCTACGACGGGATT
B15: GGGCGUU (DNA:RNA)
RNA: B1 RNA with A25G, U26G, U27G, G28C, U29G
DNA 1: CAATCTGAATTCCGGTCTCCC
DNA 2: TGGTGGCTACGACGGGATT
B16: CGGGCGU (DNA:RNA)
RNA: B1 RNA with A25C, U26G, U27G, U29C, U30G
DNA 1: CAATCTGAATTCCGGTCTCCC
DNA 2: TGGTGGCTACGACGGGATT
B17: UCCGGCA (DNA:RNA)
RNA: B1 RNA with A25U, U26C, U27C, U29G, U30C, U31A
DNA 1: CAATCTGAATTCCGGTCTCCC
DNA 2: TGGTGGCTACGACGGGATT
B18: ACUUCCC (DNA:RNA)
RNA: B1 RNA with U26C, G28U, U29C, U30C, U31C
DNA 1: CAATCTGAATTCCGGTCTCCC
DNA 2: TGGTGGCTACGACGGGATT
B19: ACGCCGU (DNA:RNA)
RNA: B1 RNA with U26C, U27G, G28C, U29C, U30G
DNA 1: CAATCTGAATTCCGGTCTCCC
DNA 2: TGGTGGCTACGACGGGATT
B20: UGCCAAA (DNA:RNA)
RNA: GGGAGACCGGAAUUCAGAUUGUCCUGCCAAAUUAAAUCCCGUCGUAGCCACCA
DNA 1: CAATCTGAATTCCGGTCTCCC
DNA 2: TGGTGGCTACGACGGGATT

Positions count from the first letter of the chain named. In all, about 16,000 sequences were measured (“ka relative to ugcaugu”: median about 0.0091, highest 2% from about 0.032 on). For the sample, the highest values were picked, then their nearest neighbours and some sequences at random.

This test addresses T1, RBFOX1 RRM. Briefly: EMSA; HiTS-Eq, 1 nM pool, 10 min; buffer printed only for the single-RNA assays: 10 mM Tris pH 7.5, 150 mM NaCl, 3.4 mM EDTA, 0.001% NP-40, 30 C. As to conditions: tags: His6 N-terminal (pET28a); label: 5' 32P. The essentials:
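Purified RbFox RRM, wild type or mutant, was incubated for 10 min in 50 µL with 1 nM of a 5′-radiolabelled RNA pool carrying 7 randomized nucleotides, whose flanks were annealed to DNA oligonucleotides, over a series of increasing protein concentrations. Unbound RNA was resolved on 8% native PAGE, cut out, reverse-transcribed, barcoded by PCR and sequenced on an Illumina HiSeq 2500. Relative association constants were derived from changes in read counts for each RNA species versus the control reaction and normalised to the cognate motif.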
Take B1: the binding signal was 0.0146 KA relative to UGCAUGU.
The same measure for B2: 0.0147 KA relative to UGCAUGU; for B3: 0.00711 KA relative to UGCAUGU; for B4: 0.0158 KA relative to UGCAUGU.
The figure for B5 is 0.0133 KA relative to UGCAUGU; for B6 it is 0.0118 KA relative to UGCAUGU; for B7 it is 0.00809 KA relative to UGCAUGU.
In the case of B8, the binding signal is 0.0354 KA relative to UGCAUGU.
With B9, the binding signal is 0.03 KA relative to UGCAUGU.
Take B10: the binding signal is 0.00766 KA relative to UGCAUGU.
The figure for B11 is 0.0288 KA relative to UGCAUGU; for B12 it is 0.0184 KA relative to UGCAUGU; for B13 it is 0.0374 KA relative to UGCAUGU.
The same measure for B14: 0.0372 KA relative to UGCAUGU; for B15: 0.0253 KA relative to UGCAUGU.
The figure for B16 is 0.029 KA relative to UGCAUGU; for B17 it is 0.0141 KA relative to UGCAUGU.
As for B18, the binding signal is 0.00296 KA relative to UGCAUGU.
The same measure for B19: 0.00555 KA relative to UGCAUGU; for B20: 0.0103 KA relative to UGCAUGU.
